The values that follow come from article PMC5540273 (PLoS ONE, 2017).

Among the test systems are DMPK; DYRK1A; DYRK1B; DYRK2; EGFR; EIF2AK1; EPHA1; EPHA2.
Holding throughout (settings): concentration: 1 μM, replicates: in singlicate; n = 1
In another experiment the test system is T1, DRAK1.
T1 construct: gene STK17A

In another experiment the test system is T2, DRAK2.
T2 construct: gene STK17B
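Note: KINOMEscan kinase panel screen.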

On to `c1ccc(-c2n[nH]cc2-c2ccnc3ccccc23)nc1` [GW271431], for which the “%Inh” value came out at 2% with DMPK; 19% with DRAK1; 18% in the experiment with DRAK2; 17% in the experiment with DYRK1A; 20% in the experiment on DYRK1B; 0% in the experiment with DYRK2. Besides, the “%Inh” value in the experiment on EGFR was 35%; in the experiment with EIF2AK1, 14%; in the experiment on EPHA1, 16%; in the experiment with EPHA2 it was 4%.
Take `Cc1c(Cn2c(C)nn3c(=O)cc(N4CCOC(C)C4)nc23)cccc1C(F)(F)F` (centres unmarked) [GSK2344444]: the “%Inh” value in the experiment with DMPK stood at 0%; with DRAK1, 1%; with DRAK2 it was 0%; with DYRK1A it was 7%; with DYRK1B it was 0%; in the experiment on DYRK2, 24%. The “%Inh” value in the experiment with EGFR is reported as 34%; in the experiment on EIF2AK1 it was 0%; with EPHA1, 0%; with EPHA2 it was 5%.
For `COc1ccc(Nc2ncc(C#N)c(Nc3ccccc3C(N)=O)n2)cc1N1CCN(C)CC1.Cl` [GSK1558669], the “%Inh” value in the experiment with DMPK amounted to 88%; in the experiment on DRAK1 it was 99.1%; with DRAK2, 83%; in the experiment on DYRK1A, 99.8%; in the experiment with DYRK1B it was 87%; in the experiment with DYRK2, 99.1%. The “%Inh” value with EGFR amounted to 92.7%; in the experiment on EIF2AK1 it was 48%; with EPHA1, 92.9%; with EPHA2, 80%.
On to `COc1ccc(COc2cc(-n3cnc4ccccc43)sc2C(N)=O)cc1` [GSK1024304], for which the “%Inh” value in the experiment with DMPK was found to be 29%; with DRAK1, 16%; in the experiment with DRAK2, 0%; in the experiment with DYRK1A, 16%; in the experiment with DYRK1B it was 12%; with DYRK2 it was 12%. Further, the “%Inh” value in the experiment with EGFR came out at 4%; with EIF2AK1 it was 0%; with EPHA1, 0%; with EPHA2, 0%.
In the case of `Fc1ccc(-c2ncn(CCCN3CCOCC3)c2-c2ccccn2)cc1` [SB-211742], the “%Inh” value in the experiment with DMPK stood at 17%; with DRAK1, 0%; in the experiment on DRAK2, 0%; in the experiment on DYRK1A it was 11%; with DYRK1B, 37%; in the experiment on DYRK2 it was 5%. The “%Inh” value with EGFR is 12%; in the experiment with EIF2AK1 it was 0%; in the experiment with EPHA1, 17%; with EPHA2, 31%.
